These entries were drawn from the full list.
aSyn 5UTR act: Activators via SNCA 5'UTR binding, MLPCN; alpha-synuclein 5'UTR reporter, activators screen; activity score, % (tested at 7.5 µM), hits read low; 300,000 tested, 7.1% active; in the data active means activity score below about -60%
* = called active by the depositor.

SMILES	aSyn 5UTR act
CNC[C@H](CC1CCCCC1)NC[C@H](Cc1ccccc1)NCCC12CC3CC(CC(C3)C1)C2	125.4
O=C(c1ccccc1)c1ccc(Cn2cc(-c3ccccc3)nn2)cc1	-135.2*
CCCCOc1ccc(-c2nnn(CC(=O)NCc3ccco3)n2)cc1	-165.3*
C/C(=N\NC(=O)c1nn(C)c(C)c1Br)c1ccc(NC(=O)c2ccoc2C)cc1	-114.7*
COc1ccccc1/C=N/Nc1nccnc1Cl	-98.1*
O=C(COc1ccccc1)Nc1cccc(-c2nc3cc4ccccc4cc3[nH]2)c1	-140.2*
COc1ccccc1N1CCN(/N=C\c2ccc(C)o2)CC1	-97.9*
N#C/C(=C/c1ccc(N2CCCCCC2)o1)c1ccc(Cl)cc1	-299.3*
Cc1cc(NC(=O)c2sc3ccccc3c2O)no1	-64.4*
CCOc1ccc(NC2=C(OC)C(=O)c3ccccc3C2=O)cc1	-94.4*
N#C/C(=N\Nc1ccc(Cl)c(Cl)c1)C(=O)C1CC1	-97.3*
CN1C(=O)CSc2ccc(NC(=O)Nc3ccccn3)cc21	-115.6*
CC1=Nc2ccccc2/C1=C/c1sc(=N)n(-c2nccs2)c1O	62.5
Cc1nc2cc(-c3ccc(Cl)cc3)nn2c(C)c1CCC(=O)NC(C)c1ccc2c(c1)OCCO2 (stereo not drawn)	73.8
Cn1c(SCc2ccc(C(=O)Nc3nccs3)cc2)nnc1-c1ccccc1	-102.7*
Cc1cccc(C(=O)Nc2cccc(C(=O)N/N=C/c3ccc4c(c3)OCO4)c2)c1	-109.2*
O=[N+]([O-])c1ccc(/C=C/c2nc3ccc([N+](=O)[O-])cc3[nH]2)cc1	-165.0*
Cc1ccc(-c2cc3c(nn2)-c2ccccc2C3=O)cc1	86.5
C=CCNc1oc(/C=C/c2ccccc2)nc1C#N	-152.3*
COc1ccc(Cn2c(-c3ccco3)nc3oc4cc(OC)ccc4c(=O)c3c2=O)cc1	-91.6*
COc1ccc(C(NC(C)=O)c2cc(Cl)c3cccnc3c2O)cc1 (stereo not drawn)	75.9
CCOC(=O)CSc1nc2ccc(N3CCOCC3)cc2c(=O)n1Cc1ccc2c(c1)OCO2	-81.9*
O=C(/C=C/Nc1ccc(F)cc1)c1ccc(Oc2ncccn2)cc1	-114.9*
Cc1ccc2nc(Cc3ccc(N)cc3)[nH]c2c1	-89.8*
COc1ccccc1CCC(=O)Nc1nc2ccccc2[nH]1	-223.0*
SMILES	aSyn 5UTR act
Cc1ccc(Nc2n[nH]c(C)c2[N+](=O)[O-])c(C)c1	-65.8*
C/C(=N\NC(=O)c1c(Cl)c(C)nn1C)c1cccc(NC(=O)COc2ccccc2)c1	-79.7*
c1ccc2sc(SCc3ccc(-c4nnco4)cc3)nc2c1	-156.2*
CC1(C)SC(=S)N(NC(=O)Nc2cccc3ccccc23)C1N(O)C(=O)Nc1ccccc1 (stereo not drawn)	-88.3*
CCCCC(=O)Nc1nc2ccc(C(=O)OC)cc2s1	-113.8*
CC1(C)Cc2c(sc3ncnc(NNC(=S)NCc4ccccc4)c23)CO1	86.8
O=C(Nc1ccc(Cl)c(Cl)c1)c1ccncc1	-149.0*
CSCC(=O)Nc1nc(-c2ccc3c(c2)OCCO3)cs1	-116.9*
CC(C)c1nnc(NC(=O)c2nc(S(=O)(=O)Cc3ccccc3)ncc2Cl)s1	-81.3*
Nc1ccc(Nc2nc(-c3ccncc3)cs2)cc1	-135.1*
O=C(Nc1ccc2c(c1)OCCO2)c1cccc2nc3ccccc3nc12	59.8
CC(=O)Nc1cccc(NC(=O)c2cc(-c3cccnc3)nc3ccc(Br)cc23)c1	-62.4*
COc1c(Cl)cc(Cl)cc1/C=C/C(=O)c1ccc(NC(=O)c2cccs2)cc1	-114.8*
CC(C)c1cc(C(=O)Nc2ccc3c(c2)OCO3)no1	-172.7*
N/C(=N\N=C\c1ccc(Br)o1)c1nonc1N	-115.7*
Cc1ccnc(NC(=O)c2ccc(Br)s2)c1	-114.7*
Cn1c(CNc2ccc(Br)cc2)nc2ccccc21	-172.4*
Clc1ccccc1Cn1nnc(-c2ccccc2)n1	-153.0*
CC(C)c1ccc(/C=C(\c2nc3ccccc3[nH]2)S(=O)(=O)c2ccccc2)cc1	-80.9*
Nc1nn(-c2ccccc2)c(N)c1N=Nc1ccccc1F	-98.0*
c1cncc(-c2nc3ccccc3[nH]2)c1	-88.2*
Nc1c(C(=O)c2ccc(Cl)cc2)oc2ccccc12	-111.1*
CC1(C(=O)N/N=C/c2ccc([N+](=O)[O-])o2)CC1(Br)Br (stereo not drawn)	-95.8*
NNC(=O)c1ccc(COc2ccc3c(c2)CCC3)o1	-73.7*
O=C(NC(Nc1nc2ccc([N+](=O)[O-])cc2s1)(C(F)(F)F)C(F)(F)F)c1cccnc1	59.7
SMILES	aSyn 5UTR act
CS(=O)(=O)Nc1ccccc1C(=O)N1CCN(c2ccccc2)CC1	-73.1*
Cc1cccc2sc(N(CCN(C)C)C(=O)c3cc(Cl)sc3Cl)nc12	-85.3*
Cc1ccnc(SCC(=O)c2cccs2)n1	-95.0*
CC(=O)Nc1cccc(-c2cc(C)c3cc4c(cc3n2)OCO4)c1	-89.1*
Clc1nnc(N/N=C/c2ccccc2)c2ccccc12	-267.6*
CCC1(c2ccc(Cl)cc2)NC(=S)N(c2ccccc2)N1 (stereo not drawn)	-71.4*
CCOC(=O)c1c(CSC(=N)N)n(-c2ccccc2)c2cc(Br)c(OC(C)=O)cc12	-71.0*
COCCNC(=O)c1cc2sc3ccccc3c2s1	-174.9*
Nc1ccccc1C#Cc1ccc2[nH]ccc2c1	-174.5*
COc1ccccc1NC(=O)c1c(O)c2ccccc2[nH]c1=O	-76.3*
Cc1cccc(NC(=O)Nc2ccc([N+](=O)[O-])cc2)n1	-97.2*
O=[N+]([O-])c1ccccc1-c1ccc(C(=S)N2CCCCC2)o1	-107.3*
c1ccc(-n2ncc3c2ncn2nc(-c4ccco4)nc32)cc1	-131.1*
N#Cc1ccc(-c2ccc(OCC3CNC(=O)O3)cc2)cc1 (stereo not drawn)	-74.7*
Cc1ccc(F)cc1NC(=O)CCc1c(C)nn(-c2ccc(N3CCCCC3)nn2)c1C	-81.9*
CCOCc1nnc(NC(=O)c2ccc(OC)cc2)s1	-72.7*
Cc1ccc(-c2cc(C(=O)NCc3ccccn3)c3ccccc3n2)cc1C	-123.9*
COc1cccc(/C=N/NC(=O)c2ccoc2C)c1O	-70.6*
O=C(O)c1nc2ccccc2nc1C(=O)O	-166.1*
Cc1ccc(Oc2ncnc3sccc23)cc1	-142.5*
Nc1ccc(NC(=O)NC2CCCCC2)cc1[N+](=O)[O-]	-160.8*
O=C(Nc1cccc(Cl)c1)NC1CCCCC1	-120.6*
Nc1nc(COc2ccccc2C=O)nc(Nc2ccccc2)n1	-118.6*
CC(C)NC(=S)NC(=O)/C=C/c1ccc(F)cc1	-64.2*
c1ccc(C2Oc3ccccc3C3CC(c4cccs4)=NN32)cc1 (stereo not drawn)	-164.4*
SMILES	aSyn 5UTR act
O=C(CN1CC(=O)Oc2ccccc21)OCC(=O)c1ccccc1	-100.1*
COC(=O)CSc1nc(-c2ccccc2)cc(-c2ccco2)c1C#N	-63.8*
Cc1ccc(OCC(=O)O/N=C(\N)c2ccncc2)c(C)c1	-182.1*
CC(O)CNC(=O)C1CCN(Cc2ccc(OCc3ccccc3)cc2)CC1 (stereo not drawn)	-126.2*
O=C(NCC(c1cccs1)N1CCOCC1)c1ccc(Br)o1 (stereo not drawn)	-70.5*
COc1ccc(C(=O)CN2C(=O)NC3(CCCCCC3)C2=O)cc1	-90.3*
COc1ccc(CCOC(=O)c2ccc(N)c([N+](=O)[O-])c2)cc1	-73.3*
Cc1ccn2cc(-c3cccc(NC(=O)C(C)C)c3)nc2c1	-107.1*
CCOC(=O)C(=Cc1ccc(Br)cc1)C(=O)OCC	-121.4*
N/C(=N\OC(=O)c1ccc2c(c1)OCO2)c1ccc([N+](=O)[O-])cc1	-128.4*
O=C(Nc1ccc(N2CCCC2)c(Cl)c1)c1ccc2c(c1)OCCO2	-77.6*
Clc1ccc(/C=N/Nc2nnc(Cl)c3ccccc23)cc1	-164.8*
O=C1C=C(N2CCCCCC2)C(=O)N1c1ccc(Cl)cc1	-170.7*
O=C(N/N=C/c1cc(Br)c(Br)o1)c1ccc2c(c1)OCCO2	-135.3*
Cc1cc(C)nc(N/N=C/c2ccccc2OCc2ccc(Cl)cc2)n1	-80.4*
COc1ccc(NC(=S)Nc2ccc(C)c(Cl)c2)cc1OC	-62.2*

Screens: PubChem, Broad Institute
